The subject of assay [1] is Wnt5a (protein binding on small-molecule microarray). Briefly: small molecules binding Wnt5a protein – biophysical, small-molecule microarray, 635/667 nm fluorescence, primary screen (AID 1142).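 Further: fluorescence read at 667 nm with signal to noise per printed feature.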 The note with it: 635 nm fluorescence, higher = more signal.
Assay [2] is described as follows: ATP-based viability of Huh7 replicon cells – cell-based, CellTiter-Glo luminescence, basal, 48 h, cytotoxicity control for HCV replication inhibitor project, primary screen (AID 1143).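 Further: Huh7 hepatoma cells carrying a hepatitis C replication reporter with no stimulus; test concentration not given here.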 The note with it: higher = more signal, called active from +8 up or from −8 down. (In general: Replicon systems follow genome replication, usually without infectious particles.)
A short description of assay [3]: Pseudomonas biofilm growth suppression – PAO1 strain, BacTiter-Glo luminescence, LB-PBS, primary screen (AID 1144). The settings on record: P. aeruginosa PAO1 biofilm, 12 h, higher = more signal.
A short description of assay [4]: basal CRE-LacZ reporter activity in PC12 – cell-based, unstimulated, primary screen (AID 1145). The note with it: no forskolin, luminescence, 4.5 h, higher = more signal, called active from +8 up or from −8 down.
The nature of assay [5]: forskolin-driven CRE-LacZ activity in PC12 – cell-based, CRE-LacZ reporter, forskolin-stimulated, primary screen (AID 1146).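 Further: PC12 cells with 6xCRE LacZ reporter stimulated by forskolin 10 µM; beta-galactosidase reporter signal reflecting CREB driven transcription.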 The settings on record: luminescence, 4.5 h, higher = more signal, called active from +8 up or from −8 down.
The target of assay [6] is Streptavidin (Streptomyces avidinii) (UniProt P22629). Briefly: compounds binding control protein streptavidin – biophysical, small-molecule microarray, 635/667 nm fluorescence, artefact control for SMM compound annotation, primary screen (AID 1147).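 Further: signal reflects streptavidin binding to arrayed compounds as a control protein.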 The note with it: higher = more signal.
Assay [7] is described as follows: probe aInhba binding on compound microarray – biochemical, small-molecule microarray, 635/667 nm fluorescence, primary screen (AID 1148).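 Further: score merges 667nm spot fluorescence with signal-to-noise for antibody binding to printed compounds.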 The note with it: higher = more signal.
Assay [8] addresses Torsin-1A (Homo sapiens) (UniProt O14656). Briefly: TOR1A wild-type binding on microarray – cell lysate, small-molecule microarray, lysate, 635/667 nm, primary screen (AID 1149). The settings on record: COS7 hTOR1A-WT lysate, 635 nm fluorescence, higher = more signal.
The target is the same in assay [9]. Briefly: torsin A mutant lysate binding on microarrays – cell lysate, small-molecule microarray, COS7 lysate, 635/667 nm fluorescence, primary screen (AID 1150).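 Further: score pools 667 nm emission and signal to noise measuring lysate protein binding.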 The note with it: COS7 hTOR1A mutant lysate, 635 nm fluorescence, higher = more signal.
For assay [10], the system named is Sonic hedgehog protein (Shh). Briefly: Sonic hedgehog microarray binding compounds – biochemical, small-molecule microarray, 635/667 nm fluorescence, primary screen (AID 1151).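 Further: Shh protein binding to compounds spotted on small-molecule microarray slides; score combines spot fluorescence intensity with signal-to-noise across triplicate slides.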 The settings on record: 635 nm fluorescence, higher = more signal.
Assay [11] can be described thus: optical density shifts of acrAB sulA E. coli – strain DRC41, OD650, 48 h, E. coli filamentation inducer project, primary screen (AID 1152).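 Further: E. coli MC1000 strain DRC41 lacking acrAB efflux pump and sulA.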 The note with it: higher = more signal, called active from +8 up or from −8 down.
Assay [12] in a line: probe aLefty1 binding on compound microarray – biochemical, small-molecule microarray, 635/667 nm fluorescence, primary screen (AID 1153).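 Further: score merges spot fluorescence with signal-to-noise ratio from the scanned slide images.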 The note with it: higher = more signal.
Assay [13] can be described thus: plasmodial surface anion channel blockers, osmotic lysis – cell-based, P. falciparum Indochina, OD700, 1 h, primary screen (AID 1154). The note with it: P. falciparum Indochina infected RBC osmotic lysis, higher = more signal, called active from +8 up or from −8 down.
Assay [14] is described as follows: plasmodial surface anion channel blockers, osmotic lysis – cell-based, P. falciparum Indochina, OD700, 2 h, primary screen (AID 1155).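 Further: lysis reports solute entry through the parasite surface anion channel PSAC.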 The settings on record: P. falciparum Indochina infected erythrocytes, higher = more signal, called active from +8 up or from −8 down.
Assay [15] is described as follows: changes in parasitized red cell lysis, either direction – P. falciparum Indochina, OD700, 3 h, PSAC antagonist project, primary screen (AID 1156). The note with it: P. falciparum-infected erythrocytes, osmotic lysis, higher = more signal, called active from +8 up or from −8 down.
Assay [16] in a line: plasmodial surface anion channel blockers, osmotic lysis – cell-based, P. falciparum Indochina, OD700, 18 h, primary screen (AID 1157). The settings on record: P. falciparum Indochina infected erythrocytes, osmotic lysis OD700, 18 h; higher = more signal, called active from +8 up or from −8 down.
A short description of assay [17]: S6 kinase pathway phospho-S6 level changes – cell-based, A549, cytoblot, luminescence, serum-stimulated, primary screen (AID 1158).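 Further: serum-stimulated A549 lung adenocarcinoma cells; signal is phosphorylated S6 detected by cytoblot immunostaining with HRP secondary.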 The note with it: 5 h, higher = more signal.
The target in assay [18] is NADPH oxidase 2 (Homo sapiens) (UniProt P04839). Briefly: compounds shifting NOX2 Amplex Red fluorescence – cell-based, HEK293-NOX2, PMA-stimulated, NOX inhibitor project, primary screen (AID 1159). Further: test concentration not given here. The settings on record: 45 min, higher = more signal, called active from +8 up or from −8 down.
Assay [19] addresses NADPH oxidase 4 (Homo sapiens) (UniProt Q9NPH5). Briefly: compounds shifting NOX4 Amplex Red fluorescence – cell-based, HEK293-NOX4, tetracycline-induced, NOX inhibitor project, primary screen (AID 1160). The note with it: HEK293-NOX4, Amplex Red H2O2 fluorescence, 45 min; higher = more signal, called active from +8 up or from −8 down.
For assay [20], the target named is NADPH oxidase 5 (Homo sapiens) (UniProt Q96PH1). Briefly: compounds shifting NOX5 Amplex Red fluorescence – cell-based, HEK293-NOX5, NOX inhibitor project, primary screen (AID 1161). The note with it: HEK293-NOX5, ionomycin, 45 min, higher = more signal.

The source made the active and inactive calls. Unless noted, how the calls were made is not given here.

Sequence of NADPH oxidase 5 (Homo sapiens) (Q96PH1 whole entry, looked up): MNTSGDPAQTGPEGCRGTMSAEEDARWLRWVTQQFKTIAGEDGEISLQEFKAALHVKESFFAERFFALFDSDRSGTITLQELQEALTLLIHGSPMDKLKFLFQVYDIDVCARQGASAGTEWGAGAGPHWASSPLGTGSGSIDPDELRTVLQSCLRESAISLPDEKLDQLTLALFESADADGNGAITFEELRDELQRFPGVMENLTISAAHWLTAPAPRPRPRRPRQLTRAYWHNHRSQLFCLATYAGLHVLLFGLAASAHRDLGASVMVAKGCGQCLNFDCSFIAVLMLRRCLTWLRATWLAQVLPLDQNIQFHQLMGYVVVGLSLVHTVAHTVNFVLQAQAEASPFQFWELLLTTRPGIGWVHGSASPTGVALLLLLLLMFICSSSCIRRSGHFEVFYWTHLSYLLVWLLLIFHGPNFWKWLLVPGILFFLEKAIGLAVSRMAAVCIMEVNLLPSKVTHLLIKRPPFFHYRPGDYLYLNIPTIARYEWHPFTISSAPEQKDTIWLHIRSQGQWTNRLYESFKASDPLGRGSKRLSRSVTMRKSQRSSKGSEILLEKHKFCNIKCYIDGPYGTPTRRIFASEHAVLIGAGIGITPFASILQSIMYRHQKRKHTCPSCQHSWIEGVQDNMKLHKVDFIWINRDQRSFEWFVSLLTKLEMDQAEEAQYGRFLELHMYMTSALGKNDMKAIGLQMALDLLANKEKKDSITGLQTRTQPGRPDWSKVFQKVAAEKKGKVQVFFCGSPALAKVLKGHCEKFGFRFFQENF
Sequence of Streptavidin (Streptomyces avidinii) (P22629 whole entry, looked up): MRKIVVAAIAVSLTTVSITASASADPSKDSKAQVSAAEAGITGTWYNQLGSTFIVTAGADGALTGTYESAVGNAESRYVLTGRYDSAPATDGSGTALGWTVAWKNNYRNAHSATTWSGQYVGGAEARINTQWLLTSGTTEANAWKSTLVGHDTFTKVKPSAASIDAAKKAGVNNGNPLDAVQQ
Sequence of NADPH oxidase 2 (Homo sapiens) (P04839 whole entry, looked up): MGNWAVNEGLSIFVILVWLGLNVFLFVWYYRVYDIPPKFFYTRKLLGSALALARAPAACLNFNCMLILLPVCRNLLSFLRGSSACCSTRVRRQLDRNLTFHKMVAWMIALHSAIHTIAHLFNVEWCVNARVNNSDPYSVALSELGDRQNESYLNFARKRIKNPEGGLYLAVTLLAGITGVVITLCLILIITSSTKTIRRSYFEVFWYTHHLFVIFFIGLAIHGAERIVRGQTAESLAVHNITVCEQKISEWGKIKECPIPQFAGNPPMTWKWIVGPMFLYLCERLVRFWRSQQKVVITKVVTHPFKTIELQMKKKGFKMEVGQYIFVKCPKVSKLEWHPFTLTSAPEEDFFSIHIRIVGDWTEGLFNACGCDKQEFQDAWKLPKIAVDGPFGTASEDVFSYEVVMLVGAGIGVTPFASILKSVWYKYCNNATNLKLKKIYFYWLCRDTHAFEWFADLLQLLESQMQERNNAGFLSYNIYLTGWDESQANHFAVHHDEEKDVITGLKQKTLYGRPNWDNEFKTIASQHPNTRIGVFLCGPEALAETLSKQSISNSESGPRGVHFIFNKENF
Sequence of NADPH oxidase 4 (Homo sapiens) (Q9NPH5 whole entry, looked up): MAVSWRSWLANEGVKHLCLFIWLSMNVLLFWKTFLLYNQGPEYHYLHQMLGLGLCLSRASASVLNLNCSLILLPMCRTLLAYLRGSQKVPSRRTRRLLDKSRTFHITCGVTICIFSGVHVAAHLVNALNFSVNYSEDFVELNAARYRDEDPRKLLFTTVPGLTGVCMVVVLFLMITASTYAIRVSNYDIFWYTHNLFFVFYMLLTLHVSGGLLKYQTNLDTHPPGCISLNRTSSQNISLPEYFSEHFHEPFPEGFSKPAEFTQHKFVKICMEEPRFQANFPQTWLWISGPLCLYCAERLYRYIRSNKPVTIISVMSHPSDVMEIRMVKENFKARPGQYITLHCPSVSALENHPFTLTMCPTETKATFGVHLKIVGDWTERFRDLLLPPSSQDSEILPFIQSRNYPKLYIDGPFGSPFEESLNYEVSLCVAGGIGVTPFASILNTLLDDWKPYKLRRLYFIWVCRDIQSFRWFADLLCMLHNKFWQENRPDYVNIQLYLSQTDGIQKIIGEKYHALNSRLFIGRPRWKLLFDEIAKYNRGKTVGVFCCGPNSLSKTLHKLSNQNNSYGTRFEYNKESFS
Sequence of Torsin-1A (Homo sapiens) (O14656 whole entry, looked up): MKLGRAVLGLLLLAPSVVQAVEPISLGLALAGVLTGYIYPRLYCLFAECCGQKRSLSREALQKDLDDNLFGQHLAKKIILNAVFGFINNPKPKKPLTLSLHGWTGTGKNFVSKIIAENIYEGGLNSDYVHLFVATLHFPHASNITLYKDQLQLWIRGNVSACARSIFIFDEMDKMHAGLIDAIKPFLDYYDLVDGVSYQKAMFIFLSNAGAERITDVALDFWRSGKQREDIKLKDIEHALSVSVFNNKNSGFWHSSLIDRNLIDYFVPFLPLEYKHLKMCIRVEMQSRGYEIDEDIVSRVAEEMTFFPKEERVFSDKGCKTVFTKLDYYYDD

With `O=C1C2C=CC(C(O)c3cc(C(F)(F)F)cc(C(F)(F)F)c3)N(n3cnnc3)C2C(=O)N1Cc1ccccc1` (stereo not given), the composite z-score is -0.484 in [1]; 0.0422 in assay [6]; -0.0719 in assay [7]; -0.808 in [8]; -0.0144 in assay [9]; -0.755 in assay [10]. The composite z-score in [12] was found to be 0.197. Moreover, the z-score in assay [2] is -1.34 (inactive); in assay [3] it was -1.12 (inactive); in [4] it was 0.089 (inactive); in [5], 0.753 (inactive); in [11] it was -0.546 (inactive); in assay [13], 1.56 (inactive). Besides, the z-score is 1.11 (inactive) in assay [14]; 1.69 (inactive) in assay [15]; 0.833 (inactive) in [16]; -0.241 in assay [17]; -0.497 (inactive) in assay [18]; -0.889 (inactive) in assay [19]. Also, the z-score in assay [20] was -0.379.
With `CCCC[C@H]1OB(O)C[C@H]2C1=C(COC)C[C@H]1C(=O)N(C)C(=O)[C@H]12`, the composite z-score in assay [1] is 0.277; in assay [6], 0.727; in assay [7] it was -0.0093; in assay [8], 0.408; in assay [9] it was 0.301; in assay [10] it was 1.32. This compound showed a composite z-score in [12] of -0.196. Moreover, the z-score in [2] was 0.203 (inactive); in assay [3], 0.573 (inactive); in assay [4], 0.76 (inactive); in assay [5] it was 0.505 (inactive); in [11], -0.971 (inactive); in assay [13] it was 0.431 (inactive). Besides, the z-score in [14] is 0.0082 (inactive); in assay [15] it was -1.19 (inactive); in assay [16], 0.232 (inactive); in assay [17], -0.18; in assay [18] it was -0.251 (inactive); in assay [19], 0.221 (inactive). For the same compound, the z-score in assay [20] is 0.786.
`CCCc1cc2c(n1Cc1cc(F)cc(F)c1)C(C)C1CN(C(=O)c3ccccc3)C(C)(C(=O)OC)C21` (stereo not given): the composite z-score in [1] was 0.239; in [6] it was 1.4; in [7], 0.786; in [8] it was 0.361; in [9] it was 1.58; in assay [10], -0.236. In [12], the composite z-score came to 0.269. In addition, the z-score in assay [2] is -2.5 (inactive); in [3], 0.335 (inactive); in [4] it was 0.587 (inactive); in [5], 1.31 (inactive); in assay [11], -1.55 (inactive); in assay [13], 3.82 (inactive). Further, the z-score was 0.144 (inactive) in assay [14]; 1.95 (inactive) in [15]; 0.251 (inactive) in assay [16]; -0.712 in [17]; -1.69 (inactive) in assay [18]; -2.91 (inactive) in assay [19]. Also, the z-score in assay [20] was -2.52.
`Cc1ccc(S[C@]2(C(=O)O)CC(=O)N(C(C)C)[C@@H]2c2ccc(CO)cc2I)cc1`: the composite z-score in [1] was -0.0822; in assay [6], 0.513; in assay [7], 0.516; in assay [8], 0.523; in assay [9], 0.202; in assay [10], -0.189. In addition, in assay [12], the composite z-score stood at 0.775. In addition, the z-score in assay [2] was -2.86 (inactive); in assay [3], -0.29 (inactive); in assay [4], 0.324 (inactive); in assay [5], 0.289 (inactive); in [11], 3.35 (inactive); in [13] it was 14.3 (active). The z-score was 1.02 (inactive) in assay [14]; 0.532 (inactive) in assay [15]; -0.263 (inactive) in assay [16]; 2.24 in [17]; 0.899 (inactive) in [18]; -2.47 (inactive) in assay [19]. Further, the z-score in [20] was found to be 0.852.

Source of the values: PubChem BioAssay.
